Where a name gives a salt, the structure may show the parent alone.

The first assay deals with Saccharomyces cerevisiae. Description: fraction of cells in G1 phase (DNA content, flow cytometry); higher = more cells with unreplicated DNA (G1 delay). The settings on record: temperature: 30 C; YPD; BY4741 PDR5+ SNQ2+; drug added to: actively dividing cells; 4.33 h. On the procedure: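 S. cerevisiae cultures in YPD at 30°C were treated with each drug of the Enzo FDA-approved library at 20 µg/ml (final µM given per drug). Cells were fixed after 6–7 h (S1) or 6 h (S2), or after 4.33 h for BY4741 (S3), then stained with SYTOX Green. %G1 is the Dean-Jett-Fox G1 peak area divided by the G1+G2/M peak areas, written as a fraction and averaged over at least two independent experiments. DMSO reference: mean ~0.49; >0.60 is called High G1 and <0.3876 Low G1. Scale: lower means mitotic delay.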
(A flow cytometer gives signals particle by particle.)
For the compound `C[C@]12CC[C@H](O)CC1=CC[C@@H]1[C@@H]2CC[C@]2(C)C(=O)CC[C@@H]12` [Dehydroepiandrosterone] (69.34 µM), the “fraction of cells in G1 phase” value is 0.501.

Still in this assay, the particulars now being: temperature: 30 C; YPD; JTY2953 pdr5 snq2 (sensitized); drug added to: actively dividing cells; 6 h.
Consider `C[C@]12CC[C@H](O)CC1=CC[C@@H]1[C@@H]2CC[C@]2(C)C(=O)CC[C@@H]12` [Dehydroepiandrosterone] (69.34 µM), for which the “fraction of cells in G1 phase” value was 0.719.

The same assay, now with this note: temperature: 30 C; YPD; JTY2953 pdr5 snq2 (sensitized); drug added to: cultures diluted from stationary phase; 6-7 h.
On to `COc1ccc2c(c1)[C@]13CCCC[C@@H]1[C@H](C2)N(C)CC3` [Dextromethorphan HBr] (73.6903 µM), for which the “fraction of cells in G1 phase” value came out at 0.503.
The same measure, in the same setting: next, `C=CCN1C[C@H](C(=O)N(CCCN(C)C)C(=O)NCC)C[C@@H]2c3cccc4[nH]cc(c34)C[C@H]21` [Cabergoline] (44.2853 µM): 0.496; `COc1ccc(CCN2CCC(Nc3nc4ccccc4n3Cc3ccc(F)cc3)CC2)cc1` [Astemizole] (43.6125 µM): 0.501; `C[C@]12CC[C@H](O)CC1=CC[C@@H]1[C@@H]2CC[C@]2(C)C(=O)CC[C@@H]12` [Dehydroepiandrosterone] (69.34 µM): 0.633.
The same measure, in the same setting: the value for `O=P1(N(CCCl)CCCl)NCCCO1` (centres undefined) [Cyclophosphamide monohydrate] (76.6021 µM) was 0.501; that for `CCC1(c2ccc(N)cc2)CCC(=O)NC1=O` (racemic) [Dl-aminoglutethimide] (86.1012 µM) was 0.476; that for `CN(C)C(=O)Oc1cccc([N+](C)(C)C)c1` [Neostigmine Br] (89.5666 µM) was 0.485.
In the case of `CC[C@@H](CO)NC(=O)[C@@H]1C=C2c3cccc4c3c(cn4C)C[C@H]2N(C)C1` [Methysergide] (56.5822 µM), the “fraction of cells in G1 phase” value was found to be 0.48.
On the same count and under the same terms, the value for `O=c1[nH]c2ccccc2n1CCCN1CCC(n2c(=O)[nH]c3cc(Cl)ccc32)CC1` [Domperidone] (46.957 µM) was 0.505; that for `CC(C)NCC(O)c1ccc(N)c(C#N)c1` (centres undefined) [Cimaterol] (91.2039 µM) was 0.493; that for `CC(C)[C@@]1(NC(=O)[C@@H]2C[C@@H]3c4cccc5[nH]cc(c45)C[C@H]3N(C)C2)O[C@@]2(O)[C@@H]3CCCN3C(=O)[C@H](Cc3ccccc3)N2C1=O` [Dihydroergocristine mesylate] (32.6932 µM) was 0.465.
On the same count and under the same terms, next, `O=C(CCCN1CCC2(CC1)C(=O)NCN2c1ccccc1)c1ccc(F)cc1` [Spiperone] (50.5713 µM): 0.484.
Still for that read-out and setting: next, `Oc1ccc2c3c1O[C@H]1c4[nH]c5ccccc5c4C[C@@]4(O)[C@@H](C2)N(CC2CC2)CC[C@]314` [Naltrindole HCl] (48.2499 µM): 0.504; `O=P1(NCCCl)OCCCN1CCCl` (centres undefined) [Ifosfamide] (76.6021 µM): 0.489; `CC(C)CC(N(C)C)C1(c2ccc(Cl)cc2)CCC1` (centres undefined) [Sibutramine HCl] (71.4652 µM): 0.516.
In the case of `O=C(O)CCCc1ccc(N(CCCl)CCCl)cc1` [Chlorambucil] (65.7421 µM), the “fraction of cells in G1 phase” value was 0.456.
Still for that read-out and setting: next, `CN1[C@@H]2C[C@@H](OC(=O)[C@H](CO)c3ccccc3)C[C@H]1[C@@H]1O[C@@H]12` [Scopolamine HBr] (65.928 µM): 0.464; `CC(C)c1cccc(C(C)C)c1O` [Propofol] (112.185 µM): 0.511; `COc1ccc2c(c1)[nH]c1c(C)nccc12` [Harmine] (94.227 µM): 0.474.
In the case of `CN1[C@@H]2CC[C@H]1C[C@@H](OC(=O)C(CO)c1ccccc1)C2` (some centres undefined) [Atropine sulfate] (69.1138 µM), the “fraction of cells in G1 phase” value came out at 0.474.
The same measure, in the same setting: the value for `C=C1C[C@@H]2[C@H](CC[C@]3(C)C(=O)CC[C@@H]23)[C@@]2(C)C=CC(=O)C=C12` [Exemestane] (67.4764 µM) was 0.567.
On the same count and under the same terms, next, `COc1cccc(C2(O)CCCCC2CN(C)C)c1` (centres undefined) [Tramadol HCl] (75.935 µM): 0.492; `O=C1CC[C@@]2(O)[C@H]3Cc4ccc(O)c5c4[C@@]2(CCN3CC2CC2)[C@H]1O5` [Naltrexone HCl] (58.5805 µM): 0.509; `NCCCNCCSP(=O)(O)O` [Amifostine] (93.3599 µM): 0.512.
As to `Oc1ccc2c3c1O[C@H]1c4oc5ccccc5c4C[C@@]4(O)[C@@H](C2)N(CC2CC2)CC[C@]314` [Naltriben methanesulfonate hydrate] (39.093 µM), the “fraction of cells in G1 phase” value turned out to be 0.45.
Still for that read-out and setting: next, `COc1ccc(C(=O)N2CCCC2=O)cc1` [Aniracetam] (91.2233 µM): 0.483; `O=C([O-])Cc1ccccc1.[Na+]` [Sodium phenylacetate] (126.475 µM): 0.487; `CC(N)C(O)c1ccccc1` (centres undefined) [Phenylpropanolamine] (132.266 µM): 0.466.
On the same count and under the same terms, the value for `CN(C)C(=O)Oc1cc(OC(=O)N(C)C)cc(C(O)CNC(C)(C)C)c1` (centres undefined) [Bambuterol] (54.4293 µM) was 0.518.
On to `CN1C[C@H](C(=O)N[C@]2(C)O[C@@]3(O)[C@@H]4CCCN4C(=O)[C@H](Cc4ccccc4)N3C2=O)C[C@@H]2c3cccc4[nH]cc(c34)C[C@H]21` [Dihydroergotamine mesylate] (34.2646 µM), for which the “fraction of cells in G1 phase” value amounted to 0.527.
In the case of `Cc1c(N)nc(C(CC(N)=O)NCC(N)C(N)=O)nc1C(=O)NC(C(=O)NC(C)C(O)C(C)C(=O)NC(C(=O)NCCc1nc(-c2nc(C(=O)NCCC[S+](C)C)cs2)cs1)C(C)O)C(O[C@@H]1O[C@@H](CO)[C@@H](O)[C@H](O)[C@@H]1O[C@H]1O[C@H](CO)[C@@H](O)[C@H](OC(N)=O)[C@@H]1O)c1cnc[nH]1` (some centres undefined) [Bleomycin sulfate] (14.1285 µM), the “fraction of cells in G1 phase” value amounted to 0.924.
On the same count and under the same terms, the value for `CN(C)[C@@H]1C(=O)C(C(N)=O)=C(O)[C@@]2(O)C(=O)C3=C(O)c4c(O)cccc4[C@@](C)(O)[C@H]3C[C@@H]12` [Tetracycline] (44.9999 µM) was 0.471.
On the same count and under the same terms, the value for `C[N+](C)(C)CCCCCCCCCC[N+](C)(C)C` [Decamethonium 2Br] (77.371 µM) was 0.472.
Same read-out and setting: next, `CCCC[N+]1(C)[C@@H]2C[C@@H](OC(=O)[C@H](CO)c3ccccc3)C[C@H]1[C@@H]1O[C@@H]12` (some centres undefined) [Scopolamine n-butylbromide] (55.482 µM): 0.488; `C[C@@H]1CN([C@H]2CC[C@](C#N)(c3ccc(F)cc3)CC2)CC[C@]1(C(=O)O)c1ccccc1` [Levocabastine HCl] (47.5588 µM): 0.468.
As to `C[C@@H]1O[C@@H](O[C@H]2C[C@@H](O)[C@]3(CO)[C@H]4[C@H](O)C[C@]5(C)[C@@H](C6=CC(=O)OC6)CC[C@]5(O)[C@@H]4CC[C@]3(O)C2)[C@H](O)[C@H](O)[C@H]1O` [Ouabain] (27.4424 µM), the “fraction of cells in G1 phase” value is 0.521.
Same read-out and setting: next, `Cc1cccc(C)c1NC1=NCCCS1` [Xylazine HCl] (90.7693 µM): 0.506.

For the origin of these results see the supplement of paper PMC3342239.
